# Reference: publication PMC7862700, “An all-to-all approach to the identification of sequence-specific readers for epigenetic DNA modifications on cytosine”
# Key:
# Experiment in all cases: DAPPL (digital affinity profiling via proximity ligation, sequencing); 10 mM Tris-HCl pH 7.5, 50 mM NaCl, 1 mM DTT, 4% glycerol, room temperature, 30 min; GST-TFs on glutathione beads, 16-mer random dsDNA library, 0.1% formaldehyde crosslink after washing; high values mean tight binding
# [1] = biological target: T1, FEV (Homo sapiens, UniProt Q99581 1-238); details: protein: recombinant; tags: N-terminal GST; dsDNA, one strand shown
# T1 sequence: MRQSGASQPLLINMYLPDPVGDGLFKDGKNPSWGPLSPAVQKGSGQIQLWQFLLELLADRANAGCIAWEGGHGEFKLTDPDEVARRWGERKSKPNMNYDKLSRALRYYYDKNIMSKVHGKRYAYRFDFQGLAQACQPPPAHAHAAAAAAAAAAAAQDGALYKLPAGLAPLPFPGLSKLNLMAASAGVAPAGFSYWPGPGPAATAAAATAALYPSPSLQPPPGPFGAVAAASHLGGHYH
# Procedure, shortened: (§1)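 A tag-only sample was pooled with DNA-barcoded human transcription factors that had been expressed in yeast as GST fusions and captured on glutathione beads. The pools were incubated for 30 min at room temperature with 200 nmole of a random double-stranded 16-mer DNA library in Tris/NaCl/DTT/glycerol buffer, then washed, crosslinked with 0.1% formaldehyde, proximity-ligated (BsaI/T4 ligase, 1 h, 37 °C), PCR-amplified and sequenced on an Illumina NextSeq500. Binding signal is each hexamer's read frequency for a factor divided by its frequency for the tag-only sample.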
# [2] = biological target: ETV5 (Homo sapiens, UniProt P41161 1-510); details: protein: recombinant; tags: N-terminal GST; dsDNA, one strand shown
# Sequence of ETV5 (P41161 whole entry): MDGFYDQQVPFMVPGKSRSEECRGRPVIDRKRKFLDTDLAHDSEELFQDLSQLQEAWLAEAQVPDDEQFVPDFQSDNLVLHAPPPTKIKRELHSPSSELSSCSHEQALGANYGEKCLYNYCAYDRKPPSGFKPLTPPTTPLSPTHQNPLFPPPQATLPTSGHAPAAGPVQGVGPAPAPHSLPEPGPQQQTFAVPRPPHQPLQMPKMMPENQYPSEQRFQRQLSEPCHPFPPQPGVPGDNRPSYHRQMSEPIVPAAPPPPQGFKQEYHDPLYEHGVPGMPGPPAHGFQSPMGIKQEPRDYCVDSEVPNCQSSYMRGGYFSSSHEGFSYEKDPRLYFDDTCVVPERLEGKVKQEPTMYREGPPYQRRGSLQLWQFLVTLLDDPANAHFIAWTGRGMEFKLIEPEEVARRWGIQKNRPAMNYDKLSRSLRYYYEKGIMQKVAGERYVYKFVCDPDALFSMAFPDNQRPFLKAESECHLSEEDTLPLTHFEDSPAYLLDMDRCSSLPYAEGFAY
# Procedure, shortened: as §1
# [3] = biological target: HSF1 (Homo sapiens, UniProt Q00613 1-529); details: protein: recombinant; tags: N-terminal GST; chain copies: 3; dsDNA, one strand shown
# Sequence of HSF1 (Q00613 whole entry): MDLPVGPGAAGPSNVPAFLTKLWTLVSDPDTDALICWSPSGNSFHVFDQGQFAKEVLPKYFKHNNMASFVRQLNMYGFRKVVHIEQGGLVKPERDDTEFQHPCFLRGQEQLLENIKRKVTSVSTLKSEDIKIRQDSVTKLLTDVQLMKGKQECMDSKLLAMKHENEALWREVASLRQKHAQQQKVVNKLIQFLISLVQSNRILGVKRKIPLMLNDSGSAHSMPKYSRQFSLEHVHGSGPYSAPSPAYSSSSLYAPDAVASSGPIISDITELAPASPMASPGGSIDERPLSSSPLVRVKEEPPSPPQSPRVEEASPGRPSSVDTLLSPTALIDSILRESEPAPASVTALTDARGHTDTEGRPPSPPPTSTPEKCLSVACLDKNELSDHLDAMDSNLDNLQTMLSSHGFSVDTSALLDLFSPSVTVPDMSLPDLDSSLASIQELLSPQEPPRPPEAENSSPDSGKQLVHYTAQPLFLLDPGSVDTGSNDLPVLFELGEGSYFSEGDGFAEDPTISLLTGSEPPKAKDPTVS
# Procedure, shortened: as §1
# [4] = biological target: T2, SPIC (Homo sapiens, UniProt Q8N5J4 1-248); details: protein: recombinant; tags: N-terminal GST; dsDNA, one strand shown
# T2 sequence: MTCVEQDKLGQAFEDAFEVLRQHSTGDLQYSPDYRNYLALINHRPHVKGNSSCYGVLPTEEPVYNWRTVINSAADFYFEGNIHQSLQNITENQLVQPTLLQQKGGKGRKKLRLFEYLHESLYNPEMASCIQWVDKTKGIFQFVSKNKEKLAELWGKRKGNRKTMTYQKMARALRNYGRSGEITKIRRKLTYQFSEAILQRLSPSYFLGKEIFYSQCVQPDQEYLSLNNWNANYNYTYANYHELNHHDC
# Procedure, shortened: as §1
# [5] = biological target: ELF4 (Homo sapiens, UniProt Q99607 1-663); details: protein: recombinant; tags: N-terminal GST; dsDNA, one strand shown
# Sequence of ELF4 (Q99607 whole entry): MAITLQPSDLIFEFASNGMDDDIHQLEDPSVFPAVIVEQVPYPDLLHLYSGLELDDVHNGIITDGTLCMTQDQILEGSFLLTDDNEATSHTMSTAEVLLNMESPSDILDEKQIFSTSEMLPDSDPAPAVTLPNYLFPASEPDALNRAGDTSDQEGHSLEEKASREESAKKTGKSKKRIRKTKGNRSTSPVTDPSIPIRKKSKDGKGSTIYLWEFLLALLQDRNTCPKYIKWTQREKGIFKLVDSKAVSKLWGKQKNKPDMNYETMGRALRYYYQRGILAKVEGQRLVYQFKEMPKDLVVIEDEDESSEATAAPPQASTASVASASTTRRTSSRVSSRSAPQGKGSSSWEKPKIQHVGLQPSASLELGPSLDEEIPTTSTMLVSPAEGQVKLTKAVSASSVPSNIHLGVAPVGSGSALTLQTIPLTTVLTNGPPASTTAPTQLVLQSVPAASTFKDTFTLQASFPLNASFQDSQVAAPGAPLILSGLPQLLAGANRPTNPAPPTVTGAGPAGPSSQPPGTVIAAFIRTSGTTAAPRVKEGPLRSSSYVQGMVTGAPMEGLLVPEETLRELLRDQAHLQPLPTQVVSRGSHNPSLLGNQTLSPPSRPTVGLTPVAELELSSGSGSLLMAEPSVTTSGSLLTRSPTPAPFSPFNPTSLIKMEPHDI
# Procedure, shortened: as §1
# [6] = biological target: T3, ELK4 (Homo sapiens, UniProt P28324-2 1-405); details: protein: recombinant; tags: N-terminal GST; dsDNA, one strand shown
# T3 sequence: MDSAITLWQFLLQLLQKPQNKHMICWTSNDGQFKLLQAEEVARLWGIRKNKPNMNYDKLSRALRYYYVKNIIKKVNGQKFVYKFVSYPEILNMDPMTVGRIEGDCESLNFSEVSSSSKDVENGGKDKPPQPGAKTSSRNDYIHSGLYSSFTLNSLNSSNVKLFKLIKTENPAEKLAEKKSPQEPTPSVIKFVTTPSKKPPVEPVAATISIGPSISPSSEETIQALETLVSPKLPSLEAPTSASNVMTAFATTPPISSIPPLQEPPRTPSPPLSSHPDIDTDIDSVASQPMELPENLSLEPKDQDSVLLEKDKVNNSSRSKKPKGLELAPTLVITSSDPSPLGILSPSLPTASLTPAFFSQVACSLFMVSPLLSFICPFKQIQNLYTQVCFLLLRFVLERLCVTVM
# Procedure, shortened: as §1
# [7] = biological target: T4, ETV2 (Homo sapiens, UniProt O00321 1-342); details: protein: recombinant; tags: N-terminal GST; dsDNA, one strand shown
# T4 sequence: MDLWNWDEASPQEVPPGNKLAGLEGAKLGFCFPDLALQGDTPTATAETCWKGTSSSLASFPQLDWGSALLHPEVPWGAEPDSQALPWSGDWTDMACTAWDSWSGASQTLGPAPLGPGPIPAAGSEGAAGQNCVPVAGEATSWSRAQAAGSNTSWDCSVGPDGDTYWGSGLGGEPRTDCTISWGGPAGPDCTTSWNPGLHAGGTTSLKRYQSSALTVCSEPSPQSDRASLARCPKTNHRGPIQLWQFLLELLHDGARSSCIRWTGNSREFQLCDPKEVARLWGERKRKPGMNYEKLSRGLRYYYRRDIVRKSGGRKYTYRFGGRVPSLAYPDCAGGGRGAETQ
# Procedure, shortened: as §1
# [8] = biological target: T5, ELF3 (Homo sapiens, UniProt P78545 1-371); details: protein: recombinant; tags: N-terminal GST; dsDNA, one strand shown
# T5 sequence: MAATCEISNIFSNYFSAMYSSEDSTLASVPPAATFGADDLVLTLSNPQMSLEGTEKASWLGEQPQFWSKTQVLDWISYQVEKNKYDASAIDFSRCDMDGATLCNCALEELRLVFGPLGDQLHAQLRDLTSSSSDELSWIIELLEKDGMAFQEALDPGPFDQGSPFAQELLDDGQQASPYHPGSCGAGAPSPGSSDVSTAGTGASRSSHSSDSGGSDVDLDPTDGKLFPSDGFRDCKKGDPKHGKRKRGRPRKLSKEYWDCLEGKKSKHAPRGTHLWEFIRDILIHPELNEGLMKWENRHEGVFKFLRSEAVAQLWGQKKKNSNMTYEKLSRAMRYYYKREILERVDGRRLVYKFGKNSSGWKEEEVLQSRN
# Procedure, shortened: as §1
# [9] = biological target: CRX (Homo sapiens, UniProt O43186 1-299); details: protein: recombinant; tags: N-terminal GST; dsDNA, one strand shown
# Sequence of CRX (O43186 whole entry): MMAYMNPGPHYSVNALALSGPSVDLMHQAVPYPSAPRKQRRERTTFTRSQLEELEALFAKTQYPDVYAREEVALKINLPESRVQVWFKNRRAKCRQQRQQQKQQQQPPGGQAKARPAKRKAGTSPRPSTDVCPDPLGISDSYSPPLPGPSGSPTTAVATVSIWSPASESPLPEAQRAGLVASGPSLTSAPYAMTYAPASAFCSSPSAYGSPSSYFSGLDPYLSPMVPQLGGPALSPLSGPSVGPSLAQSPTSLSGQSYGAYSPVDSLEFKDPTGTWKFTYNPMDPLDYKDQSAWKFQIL
# Procedure, shortened: as §1
# [10] = biological target: ETV1 (Homo sapiens, UniProt P50549 1-477); details: protein: recombinant; tags: N-terminal GST; dsDNA, one strand shown
# Sequence of ETV1 (P50549 whole entry): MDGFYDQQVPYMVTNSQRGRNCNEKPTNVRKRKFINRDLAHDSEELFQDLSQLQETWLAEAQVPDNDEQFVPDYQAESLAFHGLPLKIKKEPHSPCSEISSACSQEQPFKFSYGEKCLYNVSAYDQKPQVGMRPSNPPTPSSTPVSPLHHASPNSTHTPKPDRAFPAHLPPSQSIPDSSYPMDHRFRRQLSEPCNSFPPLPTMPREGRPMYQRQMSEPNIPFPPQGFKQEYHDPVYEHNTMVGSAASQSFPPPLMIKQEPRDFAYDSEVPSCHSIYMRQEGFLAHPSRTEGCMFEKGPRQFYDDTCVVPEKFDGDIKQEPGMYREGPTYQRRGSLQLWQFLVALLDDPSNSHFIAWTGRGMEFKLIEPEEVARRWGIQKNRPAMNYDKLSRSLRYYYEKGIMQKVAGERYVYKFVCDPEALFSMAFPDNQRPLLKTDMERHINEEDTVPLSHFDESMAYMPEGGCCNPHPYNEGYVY
# Procedure, shortened: as §1
# [11] = biological target: T6, ERF (Homo sapiens, UniProt P50548 1-548); details: protein: recombinant; tags: N-terminal GST; dsDNA, one strand shown
# T6 sequence: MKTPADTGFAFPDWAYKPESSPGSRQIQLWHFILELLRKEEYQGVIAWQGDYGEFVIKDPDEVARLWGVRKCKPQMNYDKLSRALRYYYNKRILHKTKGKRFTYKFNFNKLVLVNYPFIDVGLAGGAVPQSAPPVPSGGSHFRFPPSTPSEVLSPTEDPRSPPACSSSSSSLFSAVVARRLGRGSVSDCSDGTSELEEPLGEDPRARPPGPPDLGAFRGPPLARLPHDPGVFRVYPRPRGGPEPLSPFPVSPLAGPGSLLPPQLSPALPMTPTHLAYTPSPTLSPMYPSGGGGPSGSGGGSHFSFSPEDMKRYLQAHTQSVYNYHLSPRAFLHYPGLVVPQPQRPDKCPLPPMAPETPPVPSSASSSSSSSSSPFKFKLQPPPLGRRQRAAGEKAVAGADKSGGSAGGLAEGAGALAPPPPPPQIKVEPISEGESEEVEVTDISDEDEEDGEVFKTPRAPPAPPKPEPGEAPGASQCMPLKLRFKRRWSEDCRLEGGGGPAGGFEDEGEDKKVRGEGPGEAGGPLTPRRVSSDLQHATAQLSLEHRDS
# Procedure, shortened: as §1
# [12] = biological target: T7, ETV3L (Homo sapiens, UniProt Q6ZN32 1-361); details: protein: recombinant; tags: N-terminal GST; dsDNA, one strand shown
# T7 sequence: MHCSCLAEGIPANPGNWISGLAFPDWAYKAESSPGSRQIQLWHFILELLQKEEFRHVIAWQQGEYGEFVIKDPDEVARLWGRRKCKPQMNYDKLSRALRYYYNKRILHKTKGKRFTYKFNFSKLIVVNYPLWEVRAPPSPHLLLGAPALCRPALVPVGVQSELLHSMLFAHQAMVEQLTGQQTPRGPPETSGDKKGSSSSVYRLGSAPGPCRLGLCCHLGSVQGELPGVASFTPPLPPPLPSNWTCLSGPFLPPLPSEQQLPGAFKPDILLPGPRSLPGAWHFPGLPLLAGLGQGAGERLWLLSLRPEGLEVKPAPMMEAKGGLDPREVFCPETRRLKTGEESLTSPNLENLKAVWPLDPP
# Procedure, shortened: as §1
# [13] = biological target: T8, ETS2 (Homo sapiens, UniProt P15036 1-469); details: protein: recombinant; tags: N-terminal GST; dsDNA, one strand shown
# T8 sequence: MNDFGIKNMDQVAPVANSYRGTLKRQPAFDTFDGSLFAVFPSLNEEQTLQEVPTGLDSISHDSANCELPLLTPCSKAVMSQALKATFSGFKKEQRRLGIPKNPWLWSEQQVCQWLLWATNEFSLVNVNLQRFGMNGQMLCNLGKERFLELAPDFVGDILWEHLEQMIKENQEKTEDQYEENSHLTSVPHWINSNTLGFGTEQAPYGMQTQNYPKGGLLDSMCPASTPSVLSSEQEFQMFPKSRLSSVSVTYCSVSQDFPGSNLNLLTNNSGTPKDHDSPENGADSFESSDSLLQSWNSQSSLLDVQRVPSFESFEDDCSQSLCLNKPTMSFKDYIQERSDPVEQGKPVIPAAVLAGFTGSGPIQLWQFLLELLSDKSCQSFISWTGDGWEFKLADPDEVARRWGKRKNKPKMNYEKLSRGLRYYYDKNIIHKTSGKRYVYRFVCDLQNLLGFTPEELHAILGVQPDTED
# Procedure, shortened: as §1
# [14] = biological target: T9, SPDEF (Homo sapiens, UniProt O95238 1-335); details: protein: recombinant; tags: N-terminal GST; dsDNA, one strand shown
# T9 sequence: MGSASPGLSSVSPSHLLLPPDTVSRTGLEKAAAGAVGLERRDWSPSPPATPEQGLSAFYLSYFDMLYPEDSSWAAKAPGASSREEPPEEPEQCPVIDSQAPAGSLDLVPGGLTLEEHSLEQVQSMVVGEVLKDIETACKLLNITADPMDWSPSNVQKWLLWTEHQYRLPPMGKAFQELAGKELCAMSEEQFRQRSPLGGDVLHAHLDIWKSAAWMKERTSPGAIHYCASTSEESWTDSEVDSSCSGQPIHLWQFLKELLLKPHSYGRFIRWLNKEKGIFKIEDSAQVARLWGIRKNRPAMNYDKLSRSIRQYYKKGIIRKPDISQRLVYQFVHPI
# Procedure, shortened: as §1
# [15] = biological target: T10, ETV7 (Homo sapiens, UniProt Q9Y603 1-341); details: protein: recombinant; tags: N-terminal GST; dsDNA, one strand shown
# T10 sequence: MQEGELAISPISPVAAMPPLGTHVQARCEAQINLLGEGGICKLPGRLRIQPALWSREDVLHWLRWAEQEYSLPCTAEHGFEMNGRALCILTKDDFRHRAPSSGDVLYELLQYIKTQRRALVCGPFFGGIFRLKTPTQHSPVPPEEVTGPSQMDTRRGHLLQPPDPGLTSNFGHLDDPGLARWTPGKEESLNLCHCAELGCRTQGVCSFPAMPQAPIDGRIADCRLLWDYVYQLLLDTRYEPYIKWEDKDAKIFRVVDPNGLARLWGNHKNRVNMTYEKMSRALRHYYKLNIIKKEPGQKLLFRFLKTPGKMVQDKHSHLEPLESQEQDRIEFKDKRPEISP
# Procedure, shortened: as §1
# [16] = biological target: T11, ELF5 (Homo sapiens, UniProt Q9UKW6-2 1-255); details: protein: recombinant; tags: N-terminal GST; dsDNA, one strand shown
# T11 sequence: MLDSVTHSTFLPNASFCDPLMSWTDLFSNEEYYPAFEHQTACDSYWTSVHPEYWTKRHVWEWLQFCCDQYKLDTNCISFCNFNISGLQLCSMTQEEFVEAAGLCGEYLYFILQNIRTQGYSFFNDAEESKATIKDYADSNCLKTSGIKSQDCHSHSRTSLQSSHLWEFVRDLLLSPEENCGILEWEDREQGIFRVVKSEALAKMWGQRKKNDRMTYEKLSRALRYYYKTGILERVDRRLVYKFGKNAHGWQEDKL
# Procedure, shortened: as §1
# [17] = biological target: T12, ETV3 (Homo sapiens, UniProt P41162-2 1-143); details: protein: recombinant; tags: N-terminal GST; dsDNA, one strand shown
# T12 sequence: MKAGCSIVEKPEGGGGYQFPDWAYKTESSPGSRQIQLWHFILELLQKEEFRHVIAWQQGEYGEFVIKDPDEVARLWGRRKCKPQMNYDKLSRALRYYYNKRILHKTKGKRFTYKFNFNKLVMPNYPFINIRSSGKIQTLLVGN
# Procedure, shortened: as §1
# [18] = biological target: ETV6 (Homo sapiens, UniProt P41212 1-452); details: protein: recombinant; tags: N-terminal GST; dsDNA, one strand shown
# Sequence of ETV6 (P41212 whole entry): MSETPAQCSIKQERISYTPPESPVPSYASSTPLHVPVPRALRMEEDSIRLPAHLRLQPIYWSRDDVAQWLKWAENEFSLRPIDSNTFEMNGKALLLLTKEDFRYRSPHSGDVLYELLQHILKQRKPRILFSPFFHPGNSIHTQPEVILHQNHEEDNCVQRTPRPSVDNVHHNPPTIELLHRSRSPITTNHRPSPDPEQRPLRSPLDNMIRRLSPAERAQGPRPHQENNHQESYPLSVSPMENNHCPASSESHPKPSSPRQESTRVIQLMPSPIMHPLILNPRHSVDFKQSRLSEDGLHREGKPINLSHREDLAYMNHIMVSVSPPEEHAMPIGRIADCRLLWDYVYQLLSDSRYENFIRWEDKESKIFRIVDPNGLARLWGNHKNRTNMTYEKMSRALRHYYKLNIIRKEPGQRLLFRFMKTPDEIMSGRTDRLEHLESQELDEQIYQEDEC
# Procedure, shortened: as §1
sequence,measurement,setting,value
CACTTG,binding signal,[1],"1.33 fold enrichment (6-mer frequency, TF over GST control)"
same,binding signal,[2],"1.41 fold enrichment (6-mer frequency, TF over GST control)"
same,binding signal,[3],"1.12 fold enrichment (6-mer frequency, TF over GST control)"
same,binding signal,[4],"1.12 fold enrichment (6-mer frequency, TF over GST control)"
same,binding signal,[5],"1.45 fold enrichment (6-mer frequency, TF over GST control)"
same,binding signal,[6],"1.43 fold enrichment (6-mer frequency, TF over GST control)"
same,binding signal,[7],"1.36 fold enrichment (6-mer frequency, TF over GST control)"
same,binding signal,[8],"1.41 fold enrichment (6-mer frequency, TF over GST control)"
same,binding signal,[9],"1.1 fold enrichment (6-mer frequency, TF over GST control)"
same,binding signal,[10],"1.36 fold enrichment (6-mer frequency, TF over GST control)"
same,binding signal,[11],"1.41 fold enrichment (6-mer frequency, TF over GST control)"
same,binding signal,[12],"1.22 fold enrichment (6-mer frequency, TF over GST control)"
same,binding signal,[13],"1.32 fold enrichment (6-mer frequency, TF over GST control)"
same,binding signal,[14],"1.35 fold enrichment (6-mer frequency, TF over GST control)"
same,binding signal,[15],"1.37 fold enrichment (6-mer frequency, TF over GST control)"
same,binding signal,[16],"1.33 fold enrichment (6-mer frequency, TF over GST control)"
same,binding signal,[17],"1.39 fold enrichment (6-mer frequency, TF over GST control)"
same,binding signal,[18],"1.31 fold enrichment (6-mer frequency, TF over GST control)"
